Here are results for six compounds from PubChem BioAssay AID720519 (National Center for Advancing Translational Sciences (NCATS), 2013).

Results filed as inconclusive are left out. Where a call stands in place of a potency, no number is given. Activity calls are given as the source filed them. The call rests on the fitted dose curve; in most records, active means well fitted activation curve with a large enough effect; inconclusive means small, poorly fitted or top-dose-only effect; inactive means flat fitted curve, though single readings scatter.

The nature of this assay: qHTS for Inhibitors of Cell Surface uPA Generation: Confirmatory Assay for Cherry-picked Compounds. Conditions: cell surface uPA activity generation, qHTS confirmation; series mostly up to 115 µM. In a few lines: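 RAW 264.7 cells at 4000/well, incubated overnight, then treated with compounds. After 24 h at 37 C, viability was read by ATPlite luminescence. An increase in signal indicates blocked uPA-dependent LF entry.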
For `CCc1ccc(S(=O)(=O)NCCc2cn3cccc(C)c3n2)s1`, the Potency result is “inactive”.

On to `CC(C)NCC1CCc2cc(CO)c([N+](=O)[O-])cc2N1` (stereo unspecified), for which the Potency result was “inactive”.

Regarding `Cc1cc(=O)n2nc(N3CCCC(C(=O)NCc4ccc(Cl)cc4)C3)sc2n1` (stereo unspecified), the Potency result was “inactive”.

With `Cc1ccc(N2C(=O)c3ccccc3C2(O)c2ccccc2)cc1` (stereo unspecified), the Potency result was “inactive”.

Take `COc1ccc(C2=C/C(=C\c3ccccc3OC(C)=O)C(=O)O2)cc1`: the Potency entry is “inactive”.

Consider `COc1ccc(S(=O)(=O)c2c(O)c3ccc(C(=O)Nc4ccccc4)cc3[nH]c2=O)cc1`, for which the Potency entry is “inactive”.
